The values below come from PubChem BioAssay (NCATS).

The source made the active and inactive calls. The call rests on the fitted dose curve.

The assay in a line: qHTS drug screen for cell cycle checkpoint inhibitors in PARPi-resistant BRCA-mutant ovarian cancer cell lines. (AID 1963452). The note with it: PEO1/OlaR viability, CellTiter-Glo luminescence, 96 h, stronger effect = lower value. The method, boiled down: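 PEO1, PEO4 and PEO1/OlaR ovarian cancer cells, 600 per well, exposed 96 h at 37C to a dilution series. Viability read by CellTiter-Glo luminescence, normalized to DMSO and empty wells; activity summarized as Z-AUC.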
On the technique in general: qHTS replaces the single test concentration by a dilution series.

Setting [1] is: measured here: PEO1 parental Z-AUC.

On to `N#CC1(c2cccc(C(=O)Nc3cc(Oc4ccc5nc(NC(=O)C6CC6)sc5n4)ccc3F)c2Cl)CC1`, for which the Z-AUC is -0.948 (inactive). The Z-AUC under setting [1] is -1.21. Moreover, the Z-AUC (measured here: PEO4 Z-AUC) was -0.816.

For `N#CC(c1ccnc(NCCc2cccnc2)n1)c1nc2ccccc2s1` (configuration not stated), the Z-AUC is 1.07 (inactive). Under setting [1], the Z-AUC stood at 0.451. In addition, the Z-AUC (measured here: PEO4 Z-AUC) turned out to be 0.404.

With `COc1cc2c(cc1Cc1cccc(Cl)c1F)c(=O)c(C(=O)O)cn2[C@H](CO)C(C)C`, the Z-AUC was 1.07 (inactive). Under setting [1], the Z-AUC came to 0.736. Also, the Z-AUC (measured here: PEO4 Z-AUC) worked out at 0.927.

Turning to `COc1cc2ncn(-c3cc(OCc4ccccc4S(C)(=O)=O)c(C#N)s3)c2cc1OC`, the Z-AUC was 0.942 (inactive). Moreover, the Z-AUC under setting [1] came to 0.779. For the same compound, the Z-AUC (measured here: PEO4 Z-AUC) turned out to be 0.362.

Regarding `Cc1cnc(CNC(=O)c2c(=O)c3ccc(N4CCCN(C)CC4)nc3n3c2sc2ccccc23)cn1`, the Z-AUC is -0.335 (inactive). Moreover, under setting [1], the Z-AUC is -0.603. Under “measured here: PEO4 Z-AUC”, the Z-AUC was found to be 0.0193.

Turning to `O=c1[nH]nc(OCCCc2ccc(Cl)cc2)c(NCc2cccnc2)c1Br`, the Z-AUC was -1.27 (inactive). Under setting [1], the Z-AUC is -1.54. Further, where the note is “measured here: PEO4 Z-AUC”, the Z-AUC is -1.42.

In the case of `CN1c2ccccc2C(=O)N2CCc3c([nH]c4ccccc34)C21` (configuration not stated), the Z-AUC is 0.807 (inactive). Further, the Z-AUC under setting [1] was -0.272. For the same compound, the Z-AUC (measured here: PEO4 Z-AUC) was -0.128.

For `NC(=O)c1noc([C@H](CCCC2CCCCC2)CC(=O)NO)n1`, the Z-AUC is 1.33 (inactive). Further, under setting [1], the Z-AUC was determined as 0.607. For the same compound, the Z-AUC (measured here: PEO4 Z-AUC) turned out to be 0.522.

Regarding `C[C@@H](NC(=O)c1ncnc(N)c1Cl)c1ncc(C(=O)Nc2cc(C(F)(F)F)c(Cl)cn2)s1`, the Z-AUC was 0.509 (inactive). For the same compound, under setting [1], the Z-AUC amounted to 0.52. Also, the Z-AUC (measured here: PEO4 Z-AUC) turned out to be 0.658.

Regarding `CN(C)c1ccccc1CN1CCCN(Cc2ccccc2N(C)C)C1c1ccncc1`, the Z-AUC was -0.339 (inactive). Besides, the Z-AUC under setting [1] is 0.0487. Also, the Z-AUC (measured here: PEO4 Z-AUC) was -0.169.

With `CCOC(=O)c1c(CSc2ccccc2)n(C)c2cc(Br)c(O)c(CN(C)C)c12`, the Z-AUC was 0.838 (inactive). Also, the Z-AUC under setting [1] amounted to 0.193. Besides, the Z-AUC (measured here: PEO4 Z-AUC) is 0.129.

Regarding `CC1CCN(c2cc(N3CCN(C)CC3)ccc2NC(=O)c2cc(C#N)c[nH]2)CC1`, the Z-AUC was -1.13 (inactive). The Z-AUC under setting [1] is -0.115. Besides, the Z-AUC (measured here: PEO4 Z-AUC) came out at 0.801.

In the case of `COc1ccc2c(c1)c(C1=C(c3c[nH]c4ccccc34)C(=O)NC1=O)cn2CCCN(C)C`, the Z-AUC is -1.63 (inactive). For the same compound, the Z-AUC under setting [1] was -0.951. Under “measured here: PEO4 Z-AUC”, the Z-AUC was -1.4.

Regarding `CCC(c1ccc(O)cc1)C(CC)c1ccc(O)cc1` (configuration not stated), the Z-AUC is -0.216 (inactive). The Z-AUC under setting [1] was -0.74. Further, the Z-AUC (measured here: PEO4 Z-AUC) was -0.679.

For `CCc1cccc(CC)c1NC(=O)N1Cc2[nH]nc(NC(=O)c3ccc(N4CCN(C)CC4)cc3)c2C1`, the Z-AUC is -0.0238 (inactive). The Z-AUC under setting [1] was 0.421. For the same compound, the Z-AUC (measured here: PEO4 Z-AUC) is -0.125.

In the case of `OC1CCC(Nc2ncc3nc(Nc4c(F)cc(F)cc4F)n([C@@H]4CCOC4)c3n2)CC1` (some centres not stated), the Z-AUC is 0.218 (inactive). Under setting [1], the Z-AUC was 0.89. Under “measured here: PEO4 Z-AUC”, the Z-AUC worked out at 0.44.

On to `O=C(Nc1cccc(C(F)(F)F)c1)Nc1cc(S(=O)(=O)NC2CC2)ccc1-c1ccsc1`, for which the Z-AUC was -0.117 (inactive). Moreover, the Z-AUC under setting [1] was -0.289. Further, where the note is “measured here: PEO4 Z-AUC”, the Z-AUC is -0.479.

`COc1ccc(CCC(=O)Nc2nc3ccc(Cl)cc3s2)cc1OC`: the Z-AUC is -1.42 (inactive). For the same compound, the Z-AUC under setting [1] was -0.917. In addition, the Z-AUC (measured here: PEO4 Z-AUC) is -0.954.

With `CC(C)C[C@H](NC(=O)c1cc2ccccc2s1)C(=O)N1CCN(C(=O)[C@H](CO)NS(=O)(=O)c2ccc(Cl)cc2Cl)CC1`, the Z-AUC is -0.613 (inactive). Also, the Z-AUC under setting [1] was -0.17. Also, under “measured here: PEO4 Z-AUC”, the Z-AUC was -1.13.

Turning to `COc1ccc(Cn2ccc3ccc(C(=O)NO)cc32)cc1`, the Z-AUC is 1.36 (inactive). In addition, the Z-AUC under setting [1] was found to be 1.01. Besides, the Z-AUC (measured here: PEO4 Z-AUC) amounted to 1.

For `CN(C)CC[C@H](CSc1ccccc1)Nc1ccc(S(=O)(=O)NC(=O)c2ccc(N3CCN(Cc4ccccc4-c4ccc(Cl)cc4)CC3)cc2)cc1[N+](=O)[O-]`, the Z-AUC is -0.74 (inactive). Besides, the Z-AUC under setting [1] worked out at 0.0363. The Z-AUC (measured here: PEO4 Z-AUC) was -1.54.

As to `COc1cc([C@@H]2c3cc4c(cc3[C@@H](O[C@@H]3O[C@@H]5CO[C@@H](C)O[C@@H]5[C@H](O)[C@@H]3O)[C@H]3COC(=O)[C@H]23)OCO4)cc(OC)c1O`, the Z-AUC was -0.699 (inactive). Further, the Z-AUC under setting [1] is -1.32. Moreover, the Z-AUC (measured here: PEO4 Z-AUC) is -0.275.

In the case of `Cc1cc(C(C)Nc2ccccc2)c2nc(N3CCOCC3)cc(=O)n2c1` (configuration not stated), the Z-AUC was 0.744 (inactive). For the same compound, under setting [1], the Z-AUC was 1.25. For the same compound, the Z-AUC (measured here: PEO4 Z-AUC) is 1.25.

Take `CC(C)Oc1cc(Nc2nc(N[C@@H](C)c3ccc(F)cn3)ncc2Cl)[nH]n1`: the Z-AUC was -1.59 (inactive). Under setting [1], the Z-AUC was -1.36. Further, the Z-AUC (measured here: PEO4 Z-AUC) is -0.661.

As for `Clc1ccc(C2(c3ccc(-c4cn[nH]c4)cc3)CCNCC2)cc1`, the Z-AUC is 0.223 (inactive). Further, the Z-AUC under setting [1] was determined as 0.18. Also, the Z-AUC (measured here: PEO4 Z-AUC) amounted to 0.0319.

Turning to `CCN(CC)CCCCNc1nc2cc(Cl)c(Cl)cc2nc1-c1ccc(-c2cccs2)s1`, the Z-AUC is 2.01 (inactive). The Z-AUC under setting [1] was 0.897. Also, under “measured here: PEO4 Z-AUC”, the Z-AUC was determined as 0.59.

As to `CN(C)CCCNC(=O)c1ccc(-c2cc(O)c3ncccc3c2)cc1`, the Z-AUC is -0.763 (inactive). Under setting [1], the Z-AUC is -0.299. Under “measured here: PEO4 Z-AUC”, the Z-AUC was -0.292.

Turning to `CCc1cc(-c2n[nH]c(C)c2-c2ccc3c(c2)OCCO3)c(O)cc1O`, the Z-AUC is 0.644 (inactive). For the same compound, under setting [1], the Z-AUC came out at 0.497. Further, the Z-AUC (measured here: PEO4 Z-AUC) is 0.316.

For `CNC(=O)c1cc(Oc2ccc(NC(=O)Nc3ccc(Cl)c(C(F)(F)F)c3)c(F)c2)ccn1`, the Z-AUC is 0.96 (inactive). Besides, under setting [1], the Z-AUC turned out to be 0.462. For the setting “measured here: PEO4 Z-AUC”, the Z-AUC worked out at 0.496.
